In the library only some 7.5% were active in any assay of this set; here they are far more common.
ELG1 genotoxic = induces genotoxicity in HEK293T cells with luciferase-tagged ELG1. HEK293T ELG1-luciferase reporter, luminescence, 16 h. Potency, µM (top dose mostly 46 µM), inactives show at the top dose activity change, positive = activation, usual class: activators. 330,000 compounds, 1.3% hits; note: % of control where 0% means no effect; nearly all actives have a fitted effect of over 60% in size
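HEK293T cells expressing luciferase-tagged ELG1 were treated with compound or DMSO for 16 hr at 37°C. Luciferase activity was then read after 30 min with ONE-Glo at room temperature; rising signal flags genetic stress.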
SMN2 splice up = SMN2 splice variant enhancement | Potency, µM (doses to about 46.1 µM), without a hit: top-dose activity change, positive = activation, hits mostly activators | HEK293 SMN2-luciferase splicing reporter, luminescence, 30-36 h | 210,000 compounds, 2.8% hits; note: % of control where 0% means no effect; nearly all actives have a fitted effect of over 55% in size
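HEK293 cells carry an SMN2 minigene-luciferase reporter in which exon 7 inclusion puts luciferase in frame. Cells were seeded at 2000 cells/well, attached for 10-12 hours, then exposed to compounds for 30-36 hours at 37C before ONE-Glo luminescence.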
NPC1 promoter act = activators of NPC1 promoter; Huh7 NPC1 promoter luciferase reporter, 24 h; Potency, µM (doses to about 9.22 µM), inactives show at the highest dose activation, actives largely listed as activators; 320,000 compounds, 2.4% hits; note: % of control where 0% means no effect; nearly all actives have a fitted effect of over 60% in size
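Stable NPC1-promoter luciferase Huh7 line; cpd (DMSO) 24 h, 37 °C, 5% CO2; Amplite luciferase reagent 10 min RT; luminescence readout. qHTS format.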
FLuc modulator = firefly luciferase modulation, counter-screen for miR-21 project | 360,000 compounds, 6.9% hits | purified FLuc, Km substrates, luminescence inhibition | P08659 | Potency, µM (doses to about 57.5 µM), inactives show at the top dose activity change, negative = inhibition, most hits filed as inhibitors;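 note: plate controls were vehicle for no effect and reference inhibitor for full effect; nearly all actives have a fitted effect of over 55% in size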
Target sequence (P08659 whole entry, looked up): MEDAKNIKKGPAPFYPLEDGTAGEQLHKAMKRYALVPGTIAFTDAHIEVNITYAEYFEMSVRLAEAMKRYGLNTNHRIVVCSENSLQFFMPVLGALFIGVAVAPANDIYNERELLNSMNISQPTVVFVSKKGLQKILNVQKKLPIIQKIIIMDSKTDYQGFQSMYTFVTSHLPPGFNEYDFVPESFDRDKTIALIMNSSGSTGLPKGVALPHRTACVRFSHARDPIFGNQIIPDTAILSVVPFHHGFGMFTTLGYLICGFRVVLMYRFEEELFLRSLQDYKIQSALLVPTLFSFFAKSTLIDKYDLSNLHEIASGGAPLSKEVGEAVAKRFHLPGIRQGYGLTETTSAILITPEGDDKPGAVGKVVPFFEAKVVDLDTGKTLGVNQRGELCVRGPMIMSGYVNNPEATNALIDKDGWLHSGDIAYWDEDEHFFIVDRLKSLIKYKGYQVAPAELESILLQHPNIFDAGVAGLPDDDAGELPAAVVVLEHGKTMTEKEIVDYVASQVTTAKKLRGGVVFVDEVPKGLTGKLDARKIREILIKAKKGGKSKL
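Purified P. pyralis luciferase (10nM final) with 10uM D-luciferin and 10uM ATP (Km levels) in 50mM Tris acetate pH 7.5, 10mM Mg acetate, 0.01% Tween-20, 0.05% BSA; qHTS 6-point titration, ~60 µM downward; luminescence read.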
Rab9 promoter act = activators of Rab9 promoter; Huh7 Rab9 promoter-luciferase reporter, luminescence, 24 h; Potency, µM (highest dose often 9.22 µM), for inactives: at the highest dose activation, negative = inhibition, hits mostly activators; 320,000 compounds, 2.8% hits; note: % of control where 0% means no effect; nearly all actives have a fitted effect of over 60% in size
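Huh7 cells stably carrying Rab9 promoter–luciferase reporter, plated 1500 cells/well, compound added after 2 h and incubated 24 h at 37 °C; luciferase luminescence then read after 10 min with detection reagent.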
* marks the source's active call; other numbers are inactive results; [ ] = another dose, or the depositor's remark. Calls come from the whole dose curve; as a rule, active = well fitted curve in the direction sought with a large enough effect; inconclusive = small, poorly fitted or top-dose-only effect, or another doubt; inactive = no such curve, though single readings can be large; an effect the other way counts as inactive or inconclusive. Potency is the fitted concentration of half-maximal effect.

What do the screens show for `Cc1cc(NC(=O)c2ccccc2)ncc1NC(=O)c1ccco1`?
ELG1 genotoxic: 1.6µM*; SMN2 splice up: 8.9µM*; NPC1 promoter act: 2µM*; FLuc modulator: 11µM*; Rab9 promoter act: 1.4µM*

What do the screens show for `CC(=O)CSc1nc(-c2ccccc2)c(-c2ccccc2)o1`?
ELG1 genotoxic: -1%; NPC1 promoter act: 0%; FLuc modulator: 3%; Rab9 promoter act: -1%

What do the screens show for `CC(=O)Nc1ccccc1C(=O)C(=O)Nc1ccc(C)c(C)c1`?
ELG1 genotoxic: inconclusive; SMN2 splice up: 18µM*; NPC1 promoter act: 2µM*; FLuc modulator: inconclusive; Rab9 promoter act: 0.89µM*

How did COc1ccc(-n2cnc3cc(NCc4ccccn4)ccc32)cc1 do in these assays?
ELG1 genotoxic: 7%; SMN2 splice up: -8%; NPC1 promoter act: 16%; FLuc modulator: 17µM*; Rab9 promoter act: 22%

Results for O=C(c1cc2c(s1)CCCC2)N1CCN(S(=O)(=O)c2ccccc2)CC1 ?
ELG1 genotoxic: 5%; NPC1 promoter act: 1%; FLuc modulator: -5%; Rab9 promoter act: -2%

How did O=C(CSc1nnnn1-c1cccc2ccccc12)N1CCOCC1 do in these assays?
ELG1 genotoxic: -3%; SMN2 splice up: inconclusive; NPC1 promoter act: 1%; FLuc modulator: 4%; Rab9 promoter act: -2%

How did N#C/C(=C\c1ccc(OC(F)F)cc1)C(=O)N1CCCCC1 do in these assays?
ELG1 genotoxic: 15%; NPC1 promoter act: 0%; FLuc modulator: 13µM*; Rab9 promoter act: -6%

What do the screens show for `O=C(Nc1ccc2ccccc2n1)c1ccccc1`?
ELG1 genotoxic: inconclusive; NPC1 promoter act: 2.2µM*; FLuc modulator: 2.4µM*; Rab9 promoter act: 0.89µM*

Results for O=C(CCS(=O)(=O)Cc1cccc(Cl)c1)NCCc1ccccc1 ?
ELG1 genotoxic: 0%; NPC1 promoter act: 9%; FLuc modulator: 0%; Rab9 promoter act: 1%

Results for CCCCC(=O)Nc1nc2ccc(C(=O)OC)cc2s1 ?
ELG1 genotoxic: inconclusive; SMN2 splice up: inconclusive; NPC1 promoter act: inconclusive; FLuc modulator: inconclusive; Rab9 promoter act: 2.2µM*

How did CCCCc1nc2cc(C(=O)N(C)CCc3cn[nH]c3)ccc2o1 do in these assays?
ELG1 genotoxic: 11%; NPC1 promoter act: 26%; FLuc modulator: inconclusive; Rab9 promoter act: 27%

How did CC(C)C[C@H](NC(=O)OC(C)(C)C)C(=O)N/N=C/C1=Cc2ccccc2OC1C (some centres not stated) do in these assays?
ELG1 genotoxic: -8%; SMN2 splice up: -27%; NPC1 promoter act: -2%; FLuc modulator: 0%; Rab9 promoter act: 1%

Results for CCCNc1nc(Cl)nc(NCc2cccnc2)n1 ?
ELG1 genotoxic: 2%; NPC1 promoter act: -2%; FLuc modulator: -3%; Rab9 promoter act: -1%

What do the screens show for `COc1ccc(-c2nc(CSCC(=O)NCCc3ccccc3)c(C)o2)cc1`?
SMN2 splice up: -57%; FLuc modulator: inconclusive

What do the screens show for `CN1c2ccsc2/C(=N/Nc2ccc(F)cc2)CS1(=O)=O`?
ELG1 genotoxic: inconclusive; SMN2 splice up: inconclusive; NPC1 promoter act: inconclusive; FLuc modulator: 19µM*; Rab9 promoter act: inconclusive

What do the screens show for `O=C1c2cccc([N+](=O)[O-])c2C(=O)N1c1c[nH]c(=O)[nH]c1=O`?
ELG1 genotoxic: 1%; SMN2 splice up: 3%; NPC1 promoter act: -5%; FLuc modulator: -5%; Rab9 promoter act: 7%

How did CCOc1cc(C2NN=C(c3ccccc3)S2)ccc1OCc1ccc(F)cc1 (configuration not stated) do in these assays?
ELG1 genotoxic: 8.2µM*; SMN2 splice up: 13µM*; NPC1 promoter act: inconclusive; FLuc modulator: 6µM*; Rab9 promoter act: 3.2µM*

Results for CC(C(=O)O)c1ccc(N2Cc3ccccc3C2=O)cc1 (configuration not stated) ?
ELG1 genotoxic: 11%; SMN2 splice up: 1.3µM*; NPC1 promoter act: 0.089µM*; FLuc modulator: 0.27µM*; Rab9 promoter act: 0.32µM*

How did Cc1nc(NCc2ccc(S(N)(=O)=O)cc2)c2c(C)c(C)sc2n1 do in these assays?
ELG1 genotoxic: 9%; NPC1 promoter act: -1%; FLuc modulator: 0%; Rab9 promoter act: -1%

How did Cc1nn(-c2ccccc2)c(C)c1C(=O)OCC(=O)Nc1ccccc1 do in these assays?
ELG1 genotoxic: 11%; NPC1 promoter act: inconclusive; FLuc modulator: 9.5µM*; Rab9 promoter act: inconclusive

What do the screens show for `COc1cccc(C(=O)Nc2ccncc2)c1`?
ELG1 genotoxic: -5%; NPC1 promoter act: -2%; FLuc modulator: -8%; Rab9 promoter act: 3%

What do the screens show for `COc1ccc(-c2cc(-c3cccs3)c(C#N)c(SCC(=O)NCc3ccco3)n2)cc1`?
ELG1 genotoxic: inconclusive; SMN2 splice up: 13%; NPC1 promoter act: -20%; FLuc modulator: 12µM*; Rab9 promoter act: -13%

Results for CN1c2ccccc2C(=O)C(=C2SCCCS2)S1(=O)=O ?
ELG1 genotoxic: -1%; NPC1 promoter act: 1%; FLuc modulator: 19µM*; Rab9 promoter act: -3%

How did C=CCn1c(C)cc(C2=NNC(=NCc3ccccc3)SC2)c1C do in these assays?
ELG1 genotoxic: inconclusive; SMN2 splice up: 13µM*; NPC1 promoter act: inconclusive; FLuc modulator: 19µM*; Rab9 promoter act: 2.2µM*

What do the screens show for `Cc1cccc2cc(-c3nc4ccc(C(=O)O)cc4[nH]3)c(=O)oc12`?
ELG1 genotoxic: inconclusive; NPC1 promoter act: inconclusive; FLuc modulator: 0.43µM*; Rab9 promoter act: inconclusive

How did Cc1cc(SCc2cccc([N+](=O)[O-])c2)nc(=O)[nH]1 do in these assays?
ELG1 genotoxic: 0%; NPC1 promoter act: -3%; FLuc modulator: 2%; Rab9 promoter act: 4%

How did COc1ccc(-c2nc(C#N)c(N3CCCCC3)o2)cc1 do in these assays?
ELG1 genotoxic: -4%; NPC1 promoter act: 1%; FLuc modulator: inconclusive; Rab9 promoter act: 1%[1.84 µM]

What do the screens show for `Cc1cc(C)c(C#N)c(SCC(=O)Nc2nnc(-c3ccccc3)s2)n1`?
ELG1 genotoxic: 0%; NPC1 promoter act: -4%; FLuc modulator: 4%[2.3 µM]; Rab9 promoter act: -2%

Results for O=C(N/N=C/c1ccccc1Cl)c1n[nH]c2c1CCCC2 ?
ELG1 genotoxic: 0.29µM*; SMN2 splice up: 0.35µM*; NPC1 promoter act: 0.63µM*; FLuc modulator: 0.21µM*; Rab9 promoter act: inconclusive

What do the screens show for `Cc1cccc(C(=O)NC2CCN(CC(=O)Nc3ccc4c(c3)OCO4)CC2)c1`?
ELG1 genotoxic: 1%; NPC1 promoter act: 0%; FLuc modulator: 4%; Rab9 promoter act: -20%

What do the screens show for `CS(=O)(=O)NN1C(=O)c2ccccc2NC1c1cc2ccccc2nc1Cl` (configuration not stated)?
ELG1 genotoxic: 4%; SMN2 splice up: -15%; NPC1 promoter act: 1%; FLuc modulator: -10%; Rab9 promoter act: -2%

How did COc1ccc(OC)c2c1C(=O)c1ccccc1C2=O do in these assays?
ELG1 genotoxic: -2%; SMN2 splice up: -10%; NPC1 promoter act: 1%; FLuc modulator: 4%; Rab9 promoter act: -6%

Screens from PubChem.
